Source: ChEMBL document CHEMBL3988442, “University of Dundee, Small-Polar-MMV Screening Library” (2021)
For some assays here: Results with a measured potency or affinity are listed apart.

How the values were obtained:
Parameters in all cases: scale not given: direction of the effect not stated beside the values
[1] = biological target: Protein translocase subunit SecA (Escherichia coli (strain K12)) (UniProt P10408); experiment: Assay to Identify E. coli SecA ATPase Inhibitors; type: functional; settings: 30 µM
Sequence of Protein translocase subunit SecA (Escherichia coli (strain K12)) (P10408 whole entry): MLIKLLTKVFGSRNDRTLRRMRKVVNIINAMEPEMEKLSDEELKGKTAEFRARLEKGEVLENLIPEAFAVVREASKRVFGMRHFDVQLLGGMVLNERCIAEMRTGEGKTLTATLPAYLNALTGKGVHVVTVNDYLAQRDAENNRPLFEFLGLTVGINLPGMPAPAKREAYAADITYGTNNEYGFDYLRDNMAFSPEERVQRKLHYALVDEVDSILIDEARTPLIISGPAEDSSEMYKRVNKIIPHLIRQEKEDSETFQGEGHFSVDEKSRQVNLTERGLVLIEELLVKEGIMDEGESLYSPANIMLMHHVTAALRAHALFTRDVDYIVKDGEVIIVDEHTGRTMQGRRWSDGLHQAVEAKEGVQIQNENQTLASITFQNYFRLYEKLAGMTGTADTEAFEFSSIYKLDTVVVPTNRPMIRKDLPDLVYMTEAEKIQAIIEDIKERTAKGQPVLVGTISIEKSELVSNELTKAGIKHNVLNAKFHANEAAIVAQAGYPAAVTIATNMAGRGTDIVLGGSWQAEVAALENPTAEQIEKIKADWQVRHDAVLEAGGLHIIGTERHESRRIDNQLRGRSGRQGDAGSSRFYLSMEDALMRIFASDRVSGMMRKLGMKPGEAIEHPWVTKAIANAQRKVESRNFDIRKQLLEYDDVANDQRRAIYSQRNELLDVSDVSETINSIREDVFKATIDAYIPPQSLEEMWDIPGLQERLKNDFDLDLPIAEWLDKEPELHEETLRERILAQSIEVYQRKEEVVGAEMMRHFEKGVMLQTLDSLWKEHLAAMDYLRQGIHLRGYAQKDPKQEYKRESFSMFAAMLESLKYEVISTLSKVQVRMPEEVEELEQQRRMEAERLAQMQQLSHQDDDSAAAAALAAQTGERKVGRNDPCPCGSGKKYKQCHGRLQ

[2] = biological target: T1, Ubiquitin-activating enzyme e1, putative (Leishmania donovani (strain BPK282A1)) (UniProt E9BSI1); experiment: Leishmania donovani Ubiquitin Activating Enzyme (LdE1); type: functional; settings: 30 µM
T1 sequence (whole entry): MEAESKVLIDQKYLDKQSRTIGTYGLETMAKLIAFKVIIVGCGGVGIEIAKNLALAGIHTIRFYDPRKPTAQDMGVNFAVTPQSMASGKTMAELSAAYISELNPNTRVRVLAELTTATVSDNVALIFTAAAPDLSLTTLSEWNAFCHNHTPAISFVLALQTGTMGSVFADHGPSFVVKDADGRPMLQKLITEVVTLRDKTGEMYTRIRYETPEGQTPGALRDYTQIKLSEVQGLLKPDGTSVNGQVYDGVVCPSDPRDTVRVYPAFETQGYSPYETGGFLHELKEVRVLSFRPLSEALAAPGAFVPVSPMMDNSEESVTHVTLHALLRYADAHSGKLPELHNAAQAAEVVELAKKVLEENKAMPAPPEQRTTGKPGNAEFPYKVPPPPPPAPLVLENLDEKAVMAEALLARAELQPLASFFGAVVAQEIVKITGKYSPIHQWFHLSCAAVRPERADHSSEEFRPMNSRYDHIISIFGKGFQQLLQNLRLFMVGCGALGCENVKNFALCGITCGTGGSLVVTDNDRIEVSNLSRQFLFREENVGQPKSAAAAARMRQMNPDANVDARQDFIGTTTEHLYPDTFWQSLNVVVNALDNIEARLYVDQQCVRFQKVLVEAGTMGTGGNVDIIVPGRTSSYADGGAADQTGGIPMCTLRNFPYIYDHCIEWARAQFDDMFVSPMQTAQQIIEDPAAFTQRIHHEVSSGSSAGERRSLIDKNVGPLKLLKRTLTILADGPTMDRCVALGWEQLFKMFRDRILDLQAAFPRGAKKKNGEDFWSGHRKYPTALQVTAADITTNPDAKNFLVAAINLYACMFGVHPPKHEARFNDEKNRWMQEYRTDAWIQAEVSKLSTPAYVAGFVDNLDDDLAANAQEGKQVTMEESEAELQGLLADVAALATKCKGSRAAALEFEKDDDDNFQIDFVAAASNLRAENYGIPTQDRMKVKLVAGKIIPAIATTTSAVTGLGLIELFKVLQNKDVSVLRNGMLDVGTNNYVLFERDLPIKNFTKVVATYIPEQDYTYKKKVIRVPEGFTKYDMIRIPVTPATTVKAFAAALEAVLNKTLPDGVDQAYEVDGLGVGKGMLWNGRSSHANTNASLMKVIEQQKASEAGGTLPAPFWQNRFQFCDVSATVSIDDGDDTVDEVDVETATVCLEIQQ

[3] = biological target: AMP-activated protein kinase, AMPK (Homo sapiens) (UniProt P54646+O43741+P54619+Q9UGJ0+Q9Y478+Q13131+Q9UGI9); experiment: AMP-dependent Kinase enzyme assay. An in vitro enzyme assay that detects ADP turnover that is directly proportional to AMPK activity. This uses naive AMPK that is activated during the assay with MK-8722; type: functional; settings: 30 µM
[4] = biological target: Sialic acid-binding Ig-like lectin 9 (Homo sapiens) (UniProt Q9Y336); experiment: Hs-Siglec9 ALPHAscreen SOP 20170721; settings: 10 µM
Sequence of Sialic acid-binding Ig-like lectin 9 (Homo sapiens) (Q9Y336 whole entry): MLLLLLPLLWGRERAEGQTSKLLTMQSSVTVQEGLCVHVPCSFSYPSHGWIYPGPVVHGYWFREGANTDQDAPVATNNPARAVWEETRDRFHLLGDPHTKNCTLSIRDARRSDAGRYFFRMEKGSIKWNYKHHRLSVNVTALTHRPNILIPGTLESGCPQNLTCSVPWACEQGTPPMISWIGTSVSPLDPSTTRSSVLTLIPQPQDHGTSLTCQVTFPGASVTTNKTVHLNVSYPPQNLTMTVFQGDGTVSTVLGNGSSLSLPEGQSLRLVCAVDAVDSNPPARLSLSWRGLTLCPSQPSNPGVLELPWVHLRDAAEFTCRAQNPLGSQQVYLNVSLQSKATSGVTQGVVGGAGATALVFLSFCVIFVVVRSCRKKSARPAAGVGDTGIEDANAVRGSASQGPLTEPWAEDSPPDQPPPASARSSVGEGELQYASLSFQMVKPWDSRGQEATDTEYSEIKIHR

Trypanosoma cruzi = experiment: Trypanosoma cruzi phosphomannomutase and mannose-1-phosphate guanylyltransferase assay; type: functional; settings: 10 µM
[5] = biological target: T2, Arginase-2, mitochondrial (Homo sapiens) (UniProt P78540); experiment: in vitro enzyme assay to detect the production of urea directly proportional to the activity of Arginase II; type: functional; settings: 33.3 µM; also: in the data most compounds retested in dose-response had high values
T2 sequence (whole entry): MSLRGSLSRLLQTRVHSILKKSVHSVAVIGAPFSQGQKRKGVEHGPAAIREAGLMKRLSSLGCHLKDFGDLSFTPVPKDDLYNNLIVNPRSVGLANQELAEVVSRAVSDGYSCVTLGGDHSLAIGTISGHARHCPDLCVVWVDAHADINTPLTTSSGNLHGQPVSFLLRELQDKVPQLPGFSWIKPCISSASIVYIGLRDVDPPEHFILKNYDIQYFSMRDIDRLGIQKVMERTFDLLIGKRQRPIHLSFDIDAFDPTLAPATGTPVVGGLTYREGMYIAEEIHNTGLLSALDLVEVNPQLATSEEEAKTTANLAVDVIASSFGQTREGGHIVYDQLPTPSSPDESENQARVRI

[6] = biological target: T3, Proteasome subunit beta (Trypanosoma cruzi) (UniProt O96673); experiment: Trypanosoma cruzi proteasome chymotrypsin-like activity (TcProtChymo) assay.; also: in the data most compounds retested in dose-response had high values; type: functional; settings: 9.37 µM
T3 sequence (whole entry): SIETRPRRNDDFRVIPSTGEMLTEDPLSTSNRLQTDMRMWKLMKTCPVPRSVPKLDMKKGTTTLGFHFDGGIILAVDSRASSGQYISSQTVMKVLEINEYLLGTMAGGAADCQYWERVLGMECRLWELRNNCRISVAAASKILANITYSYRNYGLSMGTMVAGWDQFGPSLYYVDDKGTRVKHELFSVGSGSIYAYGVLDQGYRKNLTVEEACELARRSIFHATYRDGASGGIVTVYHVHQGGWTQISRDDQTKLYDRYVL

Homo sapiens = species on record: Homo sapiens; experiment: To identify inhibition of the IFN signalling (Jak-Stat) pathway via expression of an eGFP reporter gene under the control of an IFN-stimulated response element (ISRE) containing MxA promoter.; type: functional; settings: 30 µM
[7] = biological target: T4, Tyrosyl-tRNA synthetase, putative (Trypanosoma cruzi (strain CL Brener)) (UniProt Q4DSP6); experiment: Trypanosoma cruzi tyrosyl tRNA synthetase (TcYRS) _High Tyrosine SOP; type: functional; settings: 30 µM; also: in the data most compounds retested in dose-response had high values
T4 sequence (whole entry): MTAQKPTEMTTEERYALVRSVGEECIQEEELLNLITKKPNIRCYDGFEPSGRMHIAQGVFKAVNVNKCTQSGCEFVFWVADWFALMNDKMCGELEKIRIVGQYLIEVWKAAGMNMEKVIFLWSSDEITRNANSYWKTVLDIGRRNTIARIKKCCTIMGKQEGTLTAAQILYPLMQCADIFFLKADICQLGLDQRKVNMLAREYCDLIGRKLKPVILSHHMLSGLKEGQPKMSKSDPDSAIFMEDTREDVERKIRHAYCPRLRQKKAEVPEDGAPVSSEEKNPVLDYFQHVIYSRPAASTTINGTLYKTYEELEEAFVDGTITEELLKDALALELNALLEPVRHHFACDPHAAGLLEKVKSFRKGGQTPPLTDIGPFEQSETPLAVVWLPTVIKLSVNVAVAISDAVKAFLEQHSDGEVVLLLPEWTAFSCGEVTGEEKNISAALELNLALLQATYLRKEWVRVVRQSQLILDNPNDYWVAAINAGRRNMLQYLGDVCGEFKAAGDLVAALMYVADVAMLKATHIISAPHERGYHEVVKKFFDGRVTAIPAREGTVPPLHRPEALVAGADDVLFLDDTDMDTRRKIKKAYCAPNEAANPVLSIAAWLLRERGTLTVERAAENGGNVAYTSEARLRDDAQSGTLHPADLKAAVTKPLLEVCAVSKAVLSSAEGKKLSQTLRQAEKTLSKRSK

[8] = biological target: T4, Tyrosyl-tRNA synthetase, putative (Trypanosoma cruzi (strain CL Brener)); experiment: Trypanosoma cruzi tyrosyl tRNA synthetase (TcYRS) SOP; type: functional; settings: 30 µM
[9] = biological target: Chromo domain-containing protein 1 (Saccharomyces cerevisiae (strain ATCC 204508 / S288c) (Baker's yeast)) (UniProt P32657); experiment: ScCHD-1 Enzyme Inhibition Assay; type: functional; settings: 30 µM; also: in the data most compounds retested in dose-response had high values
Sequence of Chromo domain-containing protein 1 (Saccharomyces cerevisiae (strain ATCC 204508 / S288c) (Baker's yeast)) (P32657 whole entry, the tested form may be a part): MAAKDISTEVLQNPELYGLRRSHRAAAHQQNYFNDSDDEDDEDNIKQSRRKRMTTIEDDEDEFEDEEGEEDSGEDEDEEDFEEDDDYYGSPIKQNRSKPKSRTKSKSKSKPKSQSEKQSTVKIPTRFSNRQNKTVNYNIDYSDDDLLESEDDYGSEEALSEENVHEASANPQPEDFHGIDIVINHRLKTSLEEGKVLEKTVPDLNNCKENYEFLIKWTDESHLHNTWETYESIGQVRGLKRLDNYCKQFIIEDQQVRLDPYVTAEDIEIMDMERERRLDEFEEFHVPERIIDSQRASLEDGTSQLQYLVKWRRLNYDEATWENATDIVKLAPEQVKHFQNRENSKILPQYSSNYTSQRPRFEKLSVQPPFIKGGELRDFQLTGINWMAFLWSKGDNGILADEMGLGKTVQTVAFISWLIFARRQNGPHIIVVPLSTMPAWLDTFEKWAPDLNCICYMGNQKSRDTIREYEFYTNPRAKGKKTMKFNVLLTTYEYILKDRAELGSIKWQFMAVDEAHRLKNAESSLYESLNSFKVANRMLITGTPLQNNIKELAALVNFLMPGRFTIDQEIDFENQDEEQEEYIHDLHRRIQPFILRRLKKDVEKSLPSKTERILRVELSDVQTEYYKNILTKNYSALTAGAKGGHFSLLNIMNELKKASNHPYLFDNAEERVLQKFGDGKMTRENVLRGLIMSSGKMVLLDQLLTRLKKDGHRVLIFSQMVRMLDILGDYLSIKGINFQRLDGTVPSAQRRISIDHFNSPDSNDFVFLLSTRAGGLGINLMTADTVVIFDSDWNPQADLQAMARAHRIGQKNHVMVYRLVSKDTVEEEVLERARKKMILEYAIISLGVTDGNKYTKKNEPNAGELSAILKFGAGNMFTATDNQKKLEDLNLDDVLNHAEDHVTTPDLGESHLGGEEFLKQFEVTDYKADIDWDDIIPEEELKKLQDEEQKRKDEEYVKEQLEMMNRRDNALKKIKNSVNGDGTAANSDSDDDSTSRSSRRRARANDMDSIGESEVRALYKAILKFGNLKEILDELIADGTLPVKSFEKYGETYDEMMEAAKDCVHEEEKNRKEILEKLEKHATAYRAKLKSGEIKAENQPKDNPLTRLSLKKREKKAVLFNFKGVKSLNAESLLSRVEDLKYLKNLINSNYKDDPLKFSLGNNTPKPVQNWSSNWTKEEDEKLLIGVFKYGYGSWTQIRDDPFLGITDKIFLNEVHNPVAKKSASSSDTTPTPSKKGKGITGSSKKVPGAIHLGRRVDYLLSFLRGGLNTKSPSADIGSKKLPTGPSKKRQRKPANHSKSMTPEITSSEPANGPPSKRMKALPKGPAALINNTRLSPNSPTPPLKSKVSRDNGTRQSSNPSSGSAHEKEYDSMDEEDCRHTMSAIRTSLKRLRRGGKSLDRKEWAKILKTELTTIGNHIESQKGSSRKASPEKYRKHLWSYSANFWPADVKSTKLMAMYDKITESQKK

SMILES | Percent Effect [1] | Percent Effect [2] | Percent Effect [3] | Percent Effect [4] | Percent Effect (Trypanosoma cruzi) | Percent Effect [5] | Percent Effect [6] | Percent Effect (Homo sapiens) | Percent Effect [7] | Percent Effect [8] | Percent Effect [9]
Cc1cccc(CN2CCC3(CCCN(C(=O)c4ccsc4)C3)C2=O)n1 (configuration not stated) | -2.33% | 0% | 10.5% | -2.49% | 0.0986% | -0.645% | 3.48% | -3.21% | 3.17% | 3.85% | 87.7%
CC(C)c1nn(C)c(Cl)c1CNCC(O)c1cccc(F)c1 (configuration not stated) | -7.69% | 5.2% | -1.22% | -3.98% | 7.35% | -2.32% | 15.8% | 4.38% | 7.62% | 30.6% | -7%
CCN(CC)c1ccc(C(=O)NCc2cccnc2-n2cncn2)cn1 | -0.491% | 8.11% | -12.6% | 48.7% | 1.86% | 18.6% | 8.84% | 19.1% | 2.15% | 11.1% | -5.91%
Cc1ccc(CN2Cc3c(C(=O)N(C)C)nn(C)c3C2)s1 | -0.916% | -19.2% | -24.4% | 6.15% | 6.75% | -1.2% | 7.79% | -12.5% | 3.12% | 11.1% | -3.35%
CCOC(CC)C(=O)NCc1ccnc(Oc2ccc(F)cc2)c1 (configuration not stated) | -0.936% | -2.7% | -2.91% | 0.458% | -3.28% | 4.29% | 11% | 9.46% | 7.94% | 12.2% | -1.51%
CC(C)S(=O)(=O)NCC1CCCN(C(=O)c2cccnc2)C1 (configuration not stated) | -1.12% | 11% | -1.03% | -2.93% | -3.53% | 0.455% | 21.3% | 15% | 3.23% | 10% | -3.28%
CCn1c(Cn2cncn2)nnc1C1CCN(C(=O)CCSC)CC1 | -3.03% | 2.7% | -5.34% | 25.4% | 3.23% | 20.6% | 0.944% | 20.4% | 6.45% | 13.6% | -3.37%
CN(Cc1ccc(Cl)s1)C(=O)c1cccc(OCC(N)=O)c1 | 1.02% | 5.41% | 0.84% | -1.09% | -3.09% | 0.952% | 11.2% | 15.1% | 4.76% | 14.6% | -3.46%
Cc1ncsc1CN1CC[C@H]2OCC[C@@]2(C(=O)NC(C)C)C1 | -3.99% | 0% | 6.03% | -6.45% | -3.25% | 0.645% | 0.87% | 30.1% | -1.06% | -8.97% | 0.0917%
O=C(c1cc(COc2ccc3c(c2)OCO3)[nH]n1)N1CCCC1 | -4.35% | -5.48% | 4.54% | 2.19% | -5.56% | 4.39% | 21.7% | 14.2% | 3.12% | 6.17% | -1.77%
Cc1ccc(CNCc2nnc3n2CCCC3C(F)(F)F)o1 (configuration not stated) | -2.71% | 5.33% | 2.9% | -7.37% | -6.13% | -3.12% | 8.54% | 11.4% | 0.546% | 3.7% | -5.76%
Cc1cc(C)c(CNC(=O)NCC2CCCN2C)c(=O)[nH]1 (configuration not stated) | -7.62% | 2.63% | -1.76% | 2.1% | -4.89% | -2.68% | 4.84% | 25.4% | -4.41% | -2.44% | -2.8%
CCn1nc(C)c2ncnc(NCC(=O)N3CCOCC3)c21 | -1.89% | 9.33% | -3.08% | 10.4% | 2.55% | -8.28% | 14.4% | 30.3% | -28.6% | 5.13% | -9.1%
CN1CCc2c(C#N)c(NCCCN3CCOCC3)n3cnnc3c2C1 | -3.76% | 10.5% | 2.8% | 1.44% | -1.46% | -1.18% | 13.7% | -9.43% | 4.25% | 10.4% | -1.19%
CN1CCN(C(CNC(=O)CCn2cccn2)c2cccs2)CC1 (configuration not stated) | 1.81% | -2.67% | -4.22% | 0.224% | -3.6% | 4.17% | 6.63% | 5.37% | 2.73% | 3.7% | 2.11%
NCCn1nc(C2CCN(Cc3ccc(Cl)c(Cl)c3)C2)c2nccnc21 (configuration not stated) | -3.22% | -14.9% | 7.43% | 0.383% | 2.37% | -4.41% | 8.74% | 7.68% | 1.07% | -1.3% | -23.3%
O=C(c1cncc(Br)c1)N1CCC(O)(Cn2ccc3ccncc32)CC1 | 1.79% | 1.35% | 12.2% | -0.489% | -7.91% | 1.62% | 9.52% | 9.61% | 1.07% | 1.3% | -12.2%
Fc1cnc(N2CCCC3(CN(Cc4ccncc4)CCO3)C2)nc1 (configuration not stated) | -2.51% | 13.3% | 12.9% | -0.573% | -2.95% | 1.63% | 12.2% | 8.63% | 8.51% | 16.7% | -5.31%
Cc1cnn(CC2CCCCN2Cc2nc(N)c3ccccc3n2)c1 (configuration not stated) | -5.11% | 10.1% | -4.6% | 5.93% | 8.78% | 0% | 12.2% | -0.892% | 14.3% | 21.5% | -8.03%
O=C(C1CCOCC1)N1CCC2(CC1)CC(Oc1ccccc1)CO2 (configuration not stated) | 0.293% | 8.22% | -6.45% | 5.89% | 0.595% | -5.59% | 7.28% | 14.1% | 6.25% | 16.1% | -0.343%
O=C(NCCn1ccc(-c2ccccn2)n1)C1CC1 | -1.6% | 0% | 8.98% | 2.65% | -3.85% | 5.81% | 2.79% | 7.05% | 3.17% | 3.85% | -0.508%
c1sc(C2CCCC2)nc1CN1CCn2c(nnc2C2CC2)C1 | -6.12% | 5.41% | 0.718% | -3.09% | -2.14% | -0.554% | 10.4% | 37.1% | 10.9% | 15.8% | -4.21%
